Rows were chosen to be rich in hits. Some 2.6% of all compounds tested hit in one or more screens of this group.
AmpC nodet inh – blocks E. coli AmpC beta-lactamase in absence of detergent. P00811. AmpC nitrocefin hydrolysis, absorbance 480 nm, no detergent. Potency, µM (doses to about 28.7 µM), for inactives: at the highest dose activity change, negative = inhibition. actives 1.8% (n = 71,000). AID 585; note: % of control where 0% means no effect
Target sequence (P00811 whole entry, looked up): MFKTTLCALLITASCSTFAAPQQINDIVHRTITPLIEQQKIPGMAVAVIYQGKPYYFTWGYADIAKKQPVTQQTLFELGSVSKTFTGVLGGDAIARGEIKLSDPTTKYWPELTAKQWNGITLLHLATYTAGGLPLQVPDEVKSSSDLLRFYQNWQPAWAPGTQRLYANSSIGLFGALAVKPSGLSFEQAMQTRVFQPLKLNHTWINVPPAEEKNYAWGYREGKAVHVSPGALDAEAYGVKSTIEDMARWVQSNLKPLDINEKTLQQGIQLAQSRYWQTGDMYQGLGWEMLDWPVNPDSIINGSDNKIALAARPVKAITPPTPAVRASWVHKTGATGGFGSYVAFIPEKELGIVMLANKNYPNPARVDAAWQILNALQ
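AmpC in 20 mM phosphate buffer pH 7.0 was preincubated 15 min at room temperature with compounds. Nitrocefin (800 uM stock) was then added and hydrolysis followed at 480 nm every 20 s for 4 min.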
AmpC inh det – blocks E. coli AmpC beta-lactamase in presence of detergent; purified AmpC, nitrocefin hydrolysis with detergent; Potency, µM (series often up to 28.7 µM), for inactives: at the highest dose activity change, negative = inhibition; actives 0.09% (n = 71,000); active = well fitted curve in the direction sought with a large enough effect; inconclusive = small, poorly fitted or top-dose-only effect; note: % is set by controls: 0 for no effect and ±100 for the full control effect
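E. coli AmpC (5.3 nM) in 20 mM phosphate pH 7.0 with 0.01% Triton X-100, preincubated 15 min RT with compound; nitrocefin (2 uL of 800 uM stock) hydrolysis followed by 480 nm absorbance every 20 s over 4 min.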
Prx2 Sm inh – Schistosoma mansoni Prx2 inhibition; S. mansoni Prx2 activity coupled to TGR/GSH (TGR is thioredoxin glutathione reductase), NADPH fluorescence loss, qHTS; AID 448; Potency, µM; actives 0.07% (n = 65,000)
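Prx2 inhibition was measured as reduced NADPH consumption when electrons flowed from NADPH through TGR and glutathione to Prx2 and H2O2. Plates were read kinetically over 8 min; enzyme reagents were held at 4 deg C during dispensing.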
Anthrax LT inh – blocks cellular internalization of anthrax lethal toxin | Cells, anthrax lethal toxin internalization, FRET ratio (460/530) | Potency, µM (series often up to 40 µM), for inactives: top-dose activity change, negative = inhibition, usual class: inhibitors | actives 0.67% (n = 70,000) | AID 912; note: % is set by controls: 0 for no effect and ±100 for the full control effect; nearly all actives have a fitted effect of over 50% in size
Active calls of the source: *; i = inactive; ? = inconclusive; / = no result given; [ ] = dose if it differs, or a comment. Unless noted, calls come from the whole dose curve. Potency is the fitted concentration of half-maximal effect.

SMILES	AmpC nodet inh	AmpC inh det	Prx2 Sm inh	Anthrax LT inh
N#Cc1cccc(NC(=O)NCCc2c[nH]c3ccccc23)c1	4µM*[single pt active]	13%	>57	13µM*
CC(=O)NCCc1c[nH]c2ccccc12	-2%	-1%	>57	-1%
O=C(c1ccc(-c2nnc(-c3ccccc3)o2)cc1)N1CCCCCC1	78%	-1%	>57	5%
O=C(CSc1nnc(-c2ccccc2F)o1)OCc1ccccc1	10%	12%	>57	3%
CC(C)=CCC/C(C)=C/CO/N=C1/C[C@@H](O)[C@@H](O)[C@@H]2[C@H]3C(=O)N(c4ccc(F)cc4F)C(=O)[C@@H]3CC[C@H]12	/	/	/	-4%[8 µM]
CCCSc1nnc(Cn2c(=O)sc3ccccc32)n1C	4µM*[single pt active]	12%	>57	-14%
Cc1cccc(CNc2ccnc(-c3cccc(C#N)c3)n2)c1	29%	-3%	>57	5µM*
Cn1c(C(=O)N2CCN(c3ncccn3)CC2)cc2c(=O)n(C)c3ccccc3c21	27%	16%	>57	-4%
COc1ccc(-c2cc(CCCC(=O)NCc3ccccn3)no2)cc1	3.2µM*[single pt active]	14%	>57	-14%
O=C(CC1Oc2ccccc2NC1=O)NCCCN1CCCC1=O (stereo not drawn)	4µM*[single pt active]	16%	>57	2%
CCOC(=O)[C@]1(C(NC(=O)OC)c2ccco2)CCCC1=O (stereo partly drawn)	/	/	/	-13%[8 µM]
COC(=O)c1ccccc1NC(=O)N1c2ccccc2CC1C (stereo not drawn)	8%	-6%	>57	16µM*
Cc1nc2ccc(S(=O)(=O)NC(CC(C)C)C(=O)O)cc2s1 (stereo not drawn)	1%	9%	>57	-5%
COC(=O)C(C(C)=O)C(=O)C(Cc1ccccc1)NC(=O)OCc1ccccc1 (stereo not drawn)	/	/	/	-12%[8 µM]
Cc1ccc(-n2ncc3c(=O)[nH]c(SCC(=O)N4CCOCC4)nc32)cc1	2%	0%	>57	-14%
O=C(NCc1ccc2c(c1)OCO2)C1CCC(CNc2c(N3CCCCC3)c(=O)c2=O)CC1 (stereo not drawn)	4µM*[single pt active]	11%	>57	?
O=C(CN1C(=O)C2C3C=CC(C3)C2C1=O)Nc1ccc2nccnc2c1 (stereo not drawn)	4µM*[single pt active]	13%	>57	7%
Cc1cccc(CNc2cc(-c3cccnc3)ncn2)c1	23%	11%	>57	20%
CC[C@@H](C)[C@H](NC(=O)OC(C)(C)C)c1nnc(S(=O)(=O)Cc2cc(C)ccc2C)o1	?	?	>57	?
Cc1c(NC(=O)c2noc3c2CCc2ccccc2-3)c(=O)n(-c2ccccc2)n1C	4µM*[single pt active]	10%	>57	-14%
CC1(C)Cc2c(sc3nc(SCC(=O)N4CCOCC4)nc(N)c23)CO1	25%	-3%	>57	7.9µM*
COc1ccc(NC(=O)Nc2c(C)n(C)n(-c3ccccc3)c2=O)cc1	4µM*[single pt active]	28%	>57	-4%
O=C(CCN1C(=O)C2C3C=CC(C3)C2C1=O)NCCN1CCCc2ccccc21 (stereo not drawn)	52%	-2%	>57	3%
COc1ccc(C(=O)CCC(=O)N2CCN(c3ccc(N4CCOCC4)nn3)CC2)cc1	68%	10%	>57	5%
Oc1ccc(Cl)cc1Cc1cc(Cl)cc(Cc2cc(Cl)ccc2O)c1O	-18%[5.75 µM]	2%[5.75 µM]	>57	4µM*
SMILES	AmpC nodet inh	AmpC inh det	Prx2 Sm inh	Anthrax LT inh
CO[C@H]1OC[C@@]2(C)[C@@H]3C4=C(CN2C(=O)OC(C)(C)C)[C@H](C)[C@H](CO)[C@H](CO)[C@H]4CC[C@H]13	168%	-3%	/	?
CN1CCN(CCNC(=O)c2cc3c(=O)n(C)c4ccccc4c3n2C)CC1	4µM*[single pt active]	12%	>57	?
Cc1cc(CN2CCN(CCC#N)CC2)c(O)c(C2(C)CCCCC2)c1	14%	-8%	>57	13µM*
CC(C)(c1cc(Br)c(OCC(Br)CBr)c(Br)c1)c1cc(Br)c(OCC(Br)CBr)c(Br)c1 (stereo not drawn)	-13%	7%	/	2%
CCC(C)NC(=O)CS(=O)Cc1nc(-c2ccccc2C)oc1C (stereo not drawn)	4µM*[single pt active]	11%	>57	-11%
CN(C)CCCN1c2ccccc2Sc2ccc(Cl)cc21	52%[12.8 µM]	1%[12.8 µM]	>57	?
Cn1c(Cn2c(=O)sc3ccccc32)nnc1SCC(=O)Nc1ccccc1	4µM*[single pt active]	14%	>57	1%
CCOc1ccc2nc(NC(=O)COC)sc2c1	8%	-4%	>57	6%
NC(N)=NC(N)=Nc1ccc(C(=O)O)cc1	-6%[5.75 µM]	-5%[5.75 µM]	>57	-7%[8 µM]
COc1ccc(S(=O)(=O)N(CCCN2CCCC2=O)Cc2cc3c(C)cc(C)cc3[nH]c2=O)cc1	178%	1%	20*	4%
CCOC(=O)C1CCN(c2c(NCCCN3CCN(Cc4ccccc4)CC3)c(=O)c2=O)CC1	19%	10%	>57	3%
CCOC(=O)N1CCN(c2c(NCCc3ccc(OC)c(OC)c3)c(=O)c2=O)CC1	4µM*[single pt active]	11%	>57	5%
CC1CCN(Cc2ccc(NC(=O)CC3Oc4ccccc4NC3=O)cc2)CC1 (stereo not drawn)	4µM*[single pt active]	12%	>57	-5%
O=C(Nc1cccc2cccnc12)[C@@H]1[C@@H](C(=O)O)[C@H]2CC[C@@H]1O2	-2%[5.75 µM]	1%[5.75 µM]	>57	1%[8 µM]
COC(=O)[C@H]1[C@@H]2C[C@H]3c4[nH]c5ccccc5c4CCN3C[C@@H]2CC[C@@H]1O	10%	1%	>57	-7%
COC(=O)CN(c1ccc(C(C)C)cc1)S(=O)(=O)c1c(C)[nH]c(=O)[nH]c1=O	4µM*[single pt active]	14%	>57	-12%
Cn1c(Cn2c(=O)sc3ccccc32)nnc1SCC(=O)Nc1cccc(F)c1	4µM*[single pt active]	13%	>57	-2%
CN(CCO)Cc1ncccc1O	0%[5.75 µM]	3%[5.75 µM]	>57	1%[8 µM]
CN(C)CN1CSC(=S)N(CN(C)C)C1	-13%[5.75 µM]	-6%[5.75 µM]	>57	-1%[8 µM]
Cc1ccccc1N1C(=O)c2sc3nc4c(c(=O)n3c2C1=O)CCC4	-17%	11%	/	13µM*
Cn1c(=O)oc2cc(S(=O)(=O)N3CCCC(C(=O)N4CCn5c4nc4ccccc45)C3)ccc21 (stereo not drawn)	4µM*[single pt active]	12%	>57	-1%
COc1cc(-c2nc(-c3ccc(Br)o3)no2)cc(OC)c1OC	4µM*[single pt active]	15%	>57	-24%
COc1ccc(NC(=O)N2CC3(CCN(C(=O)c4cc(C(F)(F)F)cc(C(F)(F)F)c4)CC3)C2)cc1	130%	22%	/	-13%
NS(=O)(=O)c1ccc(CCNC(=O)C2CCCN(S(=O)(=O)c3cccnc3)C2)cc1 (stereo not drawn)	4µM*[single pt active]	13%	>57	-10%
CC1(C(=O)NCCCNc2ncc(C(F)(F)F)cc2Cl)C=CC2(CCCCC2)N1C(=O)c1ccccc1 (stereo not drawn)	8%	11%	/	25µM*
CC[C@H](CO)NC(=O)[C@H]1C=C2c3cccc4[nH]cc(c34)C[C@H]2N(C)C1	0%	1%	>57	-1%
CN(C)c1ncc2nc(-c3cc(F)cc(F)c3)c(=O)n(C[C@H]3CCCO3)c2n1	12%	0%	>57	?

Compound activity (PubChem BioAssay)
